Records with an inconclusive call do not appear. Active and inactive are the calls of the source. Unless noted, calls come from the whole dose curve.
Experiments:
[1] = qHTS assay to identify small molecule agonists of the peroxisome proliferator-activated receptor delta (PPARd) signaling pathway - cell viability counter screen (AID 743211; active = well fitted curve in the direction sought with a large enough effect in the repeat runs; an effect the other way counts as inactive or inconclusive; note: % is set by controls: 0 for no effect and ±100 for the full control effect; nearly all actives have a fitted effect of over 55% in size)
Procedure, shortened: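 Luminescent ATP viability assay (CellTiter-Glo, 30 min RT) in UAS-bla HEK293H cells carrying the PPAR delta reporter construct, 3000 cells/well, after a 17 h compound treatment at 37 C.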

[2] = qHTS assay to identify small molecule antagonists of the peroxisome proliferator-activated receptor delta (PPARd) signaling pathway - cell viability counter screen (AID 743213; active = well fitted curve in the direction sought with a large enough effect in the repeat runs; an effect the other way counts as inactive or inconclusive; note: % is set by controls: 0 for no effect and ±100 for the full control effect; nearly all actives have a fitted effect of over 50% in size)
Procedure, shortened: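 Luminescence from CellTiter-Glo, added after the bla read and incubated 30 min at room temperature, gives viability of HEK293H PPARd-bla cells exposed to compounds for 17 h at 37 C with 300 nM L165041.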

[3] = qHTS assay to identify small molecule agonists of the farnesoid-X-receptor (FXR) signaling pathway - cell viability counter screen (AID 743218; active = well fitted curve in the direction sought with a large enough effect in the repeat runs; an effect the other way counts as inactive or inconclusive; note: % is set by controls: 0 for no effect and ±100 for the full control effect; nearly all actives have a fitted effect of over 45% in size)
Procedure, shortened: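 Same-well cytotoxicity check on FXR-UAS-bla HEK 293T cells: 5 h attachment, 16 h compound at 37 C, CellTiter-Glo luminescence read at room temperature after 30 min.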

[4] = qHTS assay to identify small molecule antagonists of the farnesoid-X-receptor (FXR) signaling pathway - cell viability counter screen (AID 743221; active = well fitted cell-killing curve with a large enough effect in the repeat runs, not every such curve was filed as active; note: % is set by controls: 0 for no effect and ±100 for the full control effect; nearly all actives have a fitted effect of over 50% in size)
Procedure, shortened: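 In GeneBLAzer FXR-UAS-bla HEK 293T cells stimulated with 50 uM chenodeoxycholic acid (final), compounds acted for 16 h at 37 C. Viability was assessed afterwards by CellTiter-Glo luminescence.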

[5] = molecular target: Vitamin D3 receptor (Homo sapiens) (UniProt P11473); test: qHTS assay to identify small molecule agonists of the vitamin D receptor (VDR) signaling pathway (AID 743222); note: % is set by controls: 0 for no effect and ±100 for the full control effect
Chain of Vitamin D3 receptor (Homo sapiens) (P11473 whole entry, looked up): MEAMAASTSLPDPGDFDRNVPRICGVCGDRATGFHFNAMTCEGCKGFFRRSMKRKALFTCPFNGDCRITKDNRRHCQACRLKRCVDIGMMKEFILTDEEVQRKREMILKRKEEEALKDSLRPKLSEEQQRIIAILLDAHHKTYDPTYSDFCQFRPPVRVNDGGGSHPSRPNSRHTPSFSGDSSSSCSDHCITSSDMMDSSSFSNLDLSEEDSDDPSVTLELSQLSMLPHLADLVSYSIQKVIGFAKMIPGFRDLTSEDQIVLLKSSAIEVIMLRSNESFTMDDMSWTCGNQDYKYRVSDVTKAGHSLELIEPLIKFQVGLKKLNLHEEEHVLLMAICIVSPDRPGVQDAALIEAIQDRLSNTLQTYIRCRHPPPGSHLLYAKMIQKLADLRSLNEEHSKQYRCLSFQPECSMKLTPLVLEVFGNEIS
Procedure, shortened: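 Using LiveBLAzer B/G FRET detection, agonism was scored in VDR-bla cells exposed overnight (16 h, 37C) to DMSO-dissolved compounds; substrate incubation was 2 h at room temperature.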

[6] = molecular target: Vitamin D3 receptor (Homo sapiens) (UniProt P11473); test: qHTS assay to identify small molecule antagonists of the vitamin D receptor (VDR) signaling pathway (AID 743223; active = well fitted inhibition curve with a large enough effect in the signal ratio in the repeat runs, not every such curve was filed as active; the % refers to the signal ratio; note: % is set by controls: 0 for no effect and ±100 for the full control effect)
Procedure, shortened: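 Agonist 1alpha,25-dihydroxyvitamin D3 (3 nM in well) was added with each compound to VDR-bla cells preincubated 4 h. Cells stood 16 h at 37C, then FRET substrate 2 h at room temperature; fluorescence intensity recorded.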

[7] = qHTS assay to identify small molecule agonists of the vitamin D receptor (VDR) signaling pathway - cell viability counter screen (AID 743224; active = well fitted curve in the direction sought with a large enough effect in the repeat runs; an effect the other way counts as inactive or inconclusive; note: series mostly up to about 63 µM; % is set by controls: 0 for no effect and ±100 for the full control effect; nearly all actives have a fitted effect of over 50% in size)
Procedure, shortened: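 Counter screen for cytotoxicity: VDR-bla cells at 2,000 cells/well, 16 h compound exposure, then CellTiter-Glo luminescence after the beta-lactamase measurement.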

[8] = qHTS assay to identify small molecule antagonists of the vitamin D receptor (VDR) signaling pathway - cell viability counter screen (AID 743225; active = well fitted curve in the direction sought with a large enough effect in the repeat runs; an effect the other way counts as inactive or inconclusive; note: % is set by controls: 0 for no effect and ±100 for the full control effect; nearly all actives have a fitted effect of over 50% in size)
Procedure, shortened: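 Luminescent cell viability (CellTiter-Glo) in VDR-bla HEK 293T cells after 16 h compound exposure at 37C in the presence of 3 nM final 1-alpha,25-dihydroxy vitamin D3.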

[9] = qHTS assay to identify small molecule agonists of the NFkB signaling pathway (AID 1159509; active = well fitted curve in the direction sought with a large enough effect in the signal ratio in the repeat runs, not every such curve was filed as active; the % refers to the signal ratio; note: series mostly up to about 61 µM; % is set by controls: 0 for no effect and ±100 for the full control effect)
Procedure, shortened: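 Pathway activation was measured in ME-180 cells stably expressing beta-lactamase under NF-kB response element control. Substrate cleavage was read as the 460/530 nm emission shift after 5 hr compound incubation.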

[10] = qHTS assay to identify small molecule agonists of the NFkB signaling pathway - cell viability counter screen (AID 1159515); note: series mostly up to about 61 µM; % is set by controls: 0 for no effect and ±100 for the full control effect; nearly all actives have a fitted effect of over 55% in size
Procedure, shortened: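 Counter screen run alongside the NFkB-bla agonist assay: ME-180 reporter cells exposed to compounds for 5 hr, then lysed with CellTiter-Glo in the same wells. Luminescence, read after 30 min, reflects viable cells.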

[11] = qHTS assay to identify small molecule agonists of the endoplasmic reticulum stress response signaling pathway (AID 1159516; active = well fitted activation curve with a large enough effect in the signal ratio in the repeat runs, not every such curve was filed as active; the % refers to the signal ratio; note: % is set by controls: 0 for no effect and ±100 for the full control effect)
Procedure, shortened: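 For this screen, HeLa cells stably carrying beta-lactamase under the ER stress response element received test compounds, positive controls or DMSO for 5 hr at 37 C; B/G FRET substrate was then added and dual-wavelength emission recorded.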

[12] = qHTS assay to identify small molecule agonists of the endoplasmic reticulum stress response signaling pathway - cell viability counter screen (AID 1159517)
Procedure, shortened: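 In parallel with the ESRE reporter read, cytotoxicity was scored by CellTiter-Glo luminescence (30 min, room temperature) on HeLa ESRE-bla cells dosed for 5 hr.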

[13] = qHTS assay to identify small molecule antagonists of the retinoid-related orphan receptor gamma (ROR-gamma) signaling pathway - cell viability counter screen (AID 1159520; active = well fitted curve in the direction sought with a large enough effect in the repeat runs; an effect the other way counts as inactive or inconclusive)
Procedure, shortened: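 Tet-on ROR gamma CHO cells were given compounds for 2 hr, then doxycycline hyclate at 1 uM final, and incubated 16 hr at 37 C. Viability was measured as ATP content by CellTiter-Glo luminescence.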

[14] = qHTS assay to identify small molecule agonists of the AP-1 signaling pathway - cell viability counter screen (AID 1159525); note: nearly all actives have a fitted effect of over 55% in size
Procedure, shortened: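 Same-well cytotoxicity counter screen of the Tox21 10K library in ME-180 cells. The readout is ATP-dependent luminescence after 5 h compound treatment. Data are normalised to DMSO and tetra n-octyl ammonium bromide controls.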

[15] = qHTS assay to identify small molecule agonists of the AP-1 signaling pathway (AID 1159526); note: % is set by controls: 0 for no effect and ±100 for the full control effect
[16] = molecular target: Peroxisome proliferator-activated receptor delta (Homo sapiens) (UniProt Q03181); test: qHTS assay to identify small molecule agonists of the peroxisome proliferator-activated receptor delta (PPARd) signaling pathway (AID 743212); note: % is set by controls: 0 for no effect and ±100 for the full control effect
Chain of Peroxisome proliferator-activated receptor delta (Homo sapiens) (Q03181 whole entry, looked up): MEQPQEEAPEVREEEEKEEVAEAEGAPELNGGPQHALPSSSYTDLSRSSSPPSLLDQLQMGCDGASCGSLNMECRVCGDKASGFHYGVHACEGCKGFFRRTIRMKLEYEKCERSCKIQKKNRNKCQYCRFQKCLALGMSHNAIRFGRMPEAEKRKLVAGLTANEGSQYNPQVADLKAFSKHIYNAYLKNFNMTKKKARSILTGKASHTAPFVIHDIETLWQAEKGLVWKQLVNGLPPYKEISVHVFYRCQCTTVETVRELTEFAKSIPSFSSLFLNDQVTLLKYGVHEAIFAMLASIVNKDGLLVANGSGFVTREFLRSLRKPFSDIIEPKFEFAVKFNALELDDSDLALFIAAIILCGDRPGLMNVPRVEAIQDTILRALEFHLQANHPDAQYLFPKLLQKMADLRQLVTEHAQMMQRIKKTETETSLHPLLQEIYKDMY
Procedure, shortened: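 Tox21 library screened in GeneBLAzer PPARd UAS-bla HEK293H cells. After compound treatment at 37 C, a FRET-based beta-lactamase substrate was applied for 2 h and fluorescence recorded.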

[17] = molecular target: Peroxisome proliferator-activated receptor delta (Homo sapiens) (UniProt Q03181); test: qHTS assay to identify small molecule antagonists of the peroxisome proliferator-activated receptor delta (PPARd) signaling pathway (AID 743215; active = well fitted inhibition curve with a large enough effect in the signal ratio in the repeat runs, not every such curve was filed as active; the % refers to the signal ratio)
Procedure, shortened: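 Screen format: qHTS, antagonist mode. HEK293H PPARd-bla cells received compound and 300 nM L165041 (final), 17 h, 37 C. Beta-lactamase detected via FRET substrate fluorescence, 2 h, room temperature.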

[18] = molecular target: Bile acid receptor (Homo sapiens) (UniProt Q96RI1); test: qHTS assay to identify small molecule antagonists of the farnesoid-X-receptor (FXR) signaling pathway (AID 743217; active = well fitted inhibition curve with a large enough effect in the signal ratio in the repeat runs, not every such curve was filed as active; the % refers to the signal ratio; note: % is set by controls: 0 for no effect and ±100 for the full control effect)
Chain of Bile acid receptor (Homo sapiens) (Q96RI1 whole entry, looked up): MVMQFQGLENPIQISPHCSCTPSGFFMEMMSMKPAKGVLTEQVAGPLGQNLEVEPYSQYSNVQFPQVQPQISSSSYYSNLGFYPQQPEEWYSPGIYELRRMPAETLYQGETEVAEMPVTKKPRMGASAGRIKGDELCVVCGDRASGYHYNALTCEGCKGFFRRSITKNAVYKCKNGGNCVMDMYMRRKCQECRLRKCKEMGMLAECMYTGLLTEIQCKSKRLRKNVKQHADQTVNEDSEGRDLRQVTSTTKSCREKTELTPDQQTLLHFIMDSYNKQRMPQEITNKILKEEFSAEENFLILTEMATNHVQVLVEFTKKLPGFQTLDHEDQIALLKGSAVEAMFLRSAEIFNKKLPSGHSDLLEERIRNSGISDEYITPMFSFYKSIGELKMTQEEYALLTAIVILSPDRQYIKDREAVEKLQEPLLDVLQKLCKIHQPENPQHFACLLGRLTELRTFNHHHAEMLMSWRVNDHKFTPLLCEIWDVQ
Procedure, shortened: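 Quantitative HTS, beta-lactamase reporter format: FXR-UAS-bla HEK 293T cells co-treated 16 h at 37 °C with compounds and 50 uM final chenodeoxycholic acid, then read by B/G FRET fluorescence.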

[19] = molecular target: Bile acid receptor (Homo sapiens) (UniProt Q96RI1); test: qHTS assay to identify small molecule agonists of the farnesoid-X-receptor (FXR) signaling pathway (AID 743220; active = well fitted activation curve with a large enough effect in the signal ratio in the repeat runs, not every such curve was filed as active; the % refers to the signal ratio; note: % is set by controls: 0 for no effect and ±100 for the full control effect)
Procedure, shortened: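 FXR-UAS-bla HEK 293T cells carrying a UAS-driven beta-lactamase reporter were plated for 5 h at 37C/5% CO2, then exposed to DMSO-dissolved Tox21 10K compounds for 16 h at 37C. A LiveBLAzer B/G FRET substrate was loaded for 2 h at room temperature before fluorescence reading.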

[20] = molecular target: Nuclear receptor ROR-gamma (Homo sapiens) (UniProt P51449); test: qHTS assay to identify small molecule antagonists of the retinoid-related orphan receptor gamma (ROR-gamma) signaling pathway (AID 1159521; active = well fitted curve in the direction sought with a large enough effect in the repeat runs; an effect the other way counts as inactive or inconclusive)
Procedure, shortened: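 CHO cells expressing RORγ under a TET-on promoter, luciferase under RORE control. Dox 1 uM final, 16 h; compounds added 2 h prior. Luminescence decrease measured.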

Cc1cccnc1
inactive: outcome [1] | outcome [2] | Potency [3] | Potency [4] | outcome [5] | outcome [6] | Potency [7] | outcome [8] | outcome [9] | outcome [10] | outcome [11] | outcome [12] | Potency [13] | Potency [14] | outcome [15]

CN(C)CCC(c1ccccc1)c1ccccn1 (centres undefined)
inactive: outcome [1] | outcome [16] | outcome [2] | Potency [3] | Potency [4] | outcome [5] | outcome [6] | Potency [7] | outcome [8] | outcome [9] | outcome [10] | outcome [11] | outcome [12] | Potency [13] | Potency [14] | outcome [15]

CCCCCCCC(=O)OC
inactive: outcome [1] | outcome [16] | outcome [2] | Potency [17] | Potency [3] | Potency [4] | outcome [5] | outcome [6] | Potency [7] | outcome [8] | outcome [9] | outcome [10] | outcome [11] | outcome [12] | Potency [13] | Potency [14] | outcome [15]

O=c1[nH]c(=O)n([C@H]2C[C@H](O)[C@@H](CO)O2)cc1Br
inactive: outcome [1] | outcome [16] | outcome [2] | outcome [18] | Potency [3] | outcome [19] | Potency [4] | outcome [5] | outcome [6] | Potency [7] | outcome [8] | outcome [9] | outcome [10] | outcome [11] | outcome [12] | Potency [13] | Potency [14] | outcome [15]

CCc1ccc(CCOc2ccc(CC3SC(=O)NC3=O)cc2)nc1 (centres undefined)
inactive: outcome [1] | outcome [2] | Potency [4] | Potency [7] | outcome [8] | outcome [9] | outcome [10] | outcome [11] | outcome [12] | Potency [13] | Potency [14] | outcome [15]

CC(=O)Nc1cccc(O)c1
inactive: outcome [1] | outcome [2] | Potency [3] | Potency [4] | Potency [7] | outcome [9] | outcome [10] | outcome [11] | outcome [12] | Potency [13] | Potency [14] | outcome [15]

CC(C)(C)[C@@H](O)[C@@H](Cc1ccc(Cl)cc1)n1cncn1
inactive: outcome [1] | outcome [16] | outcome [2] | Potency [17] | outcome [18] | Potency [3] | outcome [19] | Potency [4] | outcome [5] | outcome [6] | Potency [7] | outcome [9] | outcome [10] | outcome [11] | outcome [12] | Potency [20] | Potency [14] | outcome [15]

NNc1nncc2ccccc12
inactive: outcome [1] | outcome [2] | Potency [3] | Potency [4] | outcome [5] | outcome [6] | Potency [7] | outcome [9] | outcome [10] | outcome [11] | outcome [12] | Potency [13] | Potency [14] | activation [15] -4.28% [at 15.8 µM]

COc1ccc(Nc2ccccc2)c(C)c1
inactive: outcome [1] | outcome [16] | Potency [17] | Potency [3] | Potency [4] | Potency [7] | outcome [9] | outcome [10] | outcome [11] | outcome [12] | Potency [13] | Potency [14] | outcome [15]

CCCCC(CC)COC(=O)CS (centres undefined)
inactive: outcome [1] | outcome [2] | Potency [3] | Potency [4] | outcome [5] | outcome [6] | Potency [7] | outcome [9] | outcome [10] | outcome [11] | outcome [12] | Potency [13] | Potency [14] | outcome [15]

Source: PubChem BioAssay (Tox21)
